# Measurements published in PMC4336329 (PLoS ONE, 2015).
# Out of some 310,000 compounds screened, about 14,000 (4.5%) showed an effect of 50% or more. The effect is printed as a negative number. The sample as a whole holds a higher share of strong results than the screen did.
# Biological target: human ether-à-go-go-related gene (hERG) potassium channel (human, UniProt Q12809)
# Assay: primary screen, population patch clamp on CHO cells stably expressing hERG; higher = less effect of the substance
# 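Further: peak tail current of the secondary pulse compared with the same well before compound.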
# human ether-à-go-go-related gene (hERG) potassium channel, sequence (Q12809 whole entry, looked up): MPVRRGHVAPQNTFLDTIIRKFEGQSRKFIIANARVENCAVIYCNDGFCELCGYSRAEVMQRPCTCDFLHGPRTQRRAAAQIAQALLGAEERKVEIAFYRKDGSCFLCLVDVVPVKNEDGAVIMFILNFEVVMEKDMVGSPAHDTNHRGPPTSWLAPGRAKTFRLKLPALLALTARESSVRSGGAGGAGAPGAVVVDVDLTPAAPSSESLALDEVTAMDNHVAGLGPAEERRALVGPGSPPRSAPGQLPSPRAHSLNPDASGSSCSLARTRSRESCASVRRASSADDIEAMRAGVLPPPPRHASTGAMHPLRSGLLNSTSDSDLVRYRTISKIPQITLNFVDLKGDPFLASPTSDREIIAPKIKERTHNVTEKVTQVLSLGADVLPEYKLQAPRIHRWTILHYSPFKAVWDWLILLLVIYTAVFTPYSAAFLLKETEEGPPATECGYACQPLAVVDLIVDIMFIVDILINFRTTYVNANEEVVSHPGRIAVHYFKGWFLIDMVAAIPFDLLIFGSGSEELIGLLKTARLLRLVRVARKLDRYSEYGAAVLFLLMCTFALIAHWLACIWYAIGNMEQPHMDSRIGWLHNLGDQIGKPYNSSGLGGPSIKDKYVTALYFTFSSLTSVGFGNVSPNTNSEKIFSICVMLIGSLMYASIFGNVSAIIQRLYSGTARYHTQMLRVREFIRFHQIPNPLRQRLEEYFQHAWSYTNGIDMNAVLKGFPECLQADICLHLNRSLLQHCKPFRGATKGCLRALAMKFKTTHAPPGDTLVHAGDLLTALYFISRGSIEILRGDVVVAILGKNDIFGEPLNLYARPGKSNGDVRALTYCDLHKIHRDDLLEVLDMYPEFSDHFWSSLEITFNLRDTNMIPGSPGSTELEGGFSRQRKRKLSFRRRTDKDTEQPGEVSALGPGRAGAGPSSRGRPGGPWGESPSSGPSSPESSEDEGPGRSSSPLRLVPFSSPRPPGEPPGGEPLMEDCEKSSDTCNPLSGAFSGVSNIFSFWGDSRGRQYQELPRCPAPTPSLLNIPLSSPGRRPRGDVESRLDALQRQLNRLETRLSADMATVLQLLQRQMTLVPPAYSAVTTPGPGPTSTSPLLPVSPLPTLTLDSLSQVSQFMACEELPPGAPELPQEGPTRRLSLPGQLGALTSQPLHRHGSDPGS
row,Compound,"hERG current change (%, negative = inhibition) at 10uM [%]"
1,COc1ccc(OCC(=O)NCC(c2ccc(OC)cc2)N2CCCCC2)cc1 (centres unmarked),-33.1
2,CN(Cc1ccccc1)C(=O)CCC1CCN(S(=O)(=O)N(C)C)CC1,-18.4
3,Cc1nc2scc(C)n2c(=O)c1S(=O)(=O)Nc1ccc(F)cc1,-22.8
4,CCc1nnc(NC(=O)CSc2nc3c(c(=O)n2C)SC(C)C3)s1 (centres unmarked),-2.54
5,O=S(=O)(N1CCOCC1)N1CCCN(S(=O)(=O)N2CCOCC2)CC1,5.76
6,CC(=O)N(Cc1cccnc1)c1cccc(-c2nc3ccccc3s2)c1,-51.1
7,COc1cccc(CN2CC(C(=O)NCc3cccc(N4CCCC4)c3)CCC2=O)c1 (centres unmarked),-5.08
8,COCCNC(=O)/C(C#N)=C/c1c(N2CC(C)OC(C)C2)nc2ccccn2c1=O (centres unmarked),-0.67
9,Cn1c(CCN2CCN(c3ccccn3)CC2)nc2cc(NC(=O)COc3ccc([N+](=O)[O-])cc3)ccc21,-5.69
10,O=S(=O)(Cc1ccccc1Cl)NCc1ccccc1,7.02
11,O=C(NCCCn1ccnc1)/C(=C\c1cccs1)NC(=O)c1ccccc1,-69
12,CCN(CC)c1ccc(NC(=S)NCC2CCCO2)cc1 (centres unmarked),7.83
13,COc1cccc(CNC(=O)CCC2CCCN(C(=O)c3ccoc3C)C2)c1 (centres unmarked),5.6
14,COc1ccc(CCN(C)C(=S)NC(=O)c2ccc(F)cc2Cl)cc1OC,-20.4
15,NC(=O)c1ccsc1NC(=O)COC(=O)c1ccc(Cl)c(N)c1,-3.1
16,O=C1OC(c2ccc(Cl)cc2)=C/C1=C/c1cccnc1,23.3
17,Cc1ccc(-n2cc(CNC(C)Cc3cnccn3)c(-c3cccc(C)c3)n2)cc1 (centres unmarked),-73.8
18,COc1cccc(CNC(=O)CCC2CCCN(Cc3cc4ccccc4o3)C2)c1 (centres unmarked),-75.6
19,CCCCCCCNC(=O)C1(CC2CC(c3ccc(Cl)cc3)=NO2)CCN(C(=O)C2(C)CC2)CC1 (centres unmarked),-55.8
20,CC(Sc1nncn1C)C(=O)Nc1ccc(S(N)(=O)=O)cc1 (centres unmarked),15.7

row,Compound,"hERG current change (%, negative = inhibition) at 10uM [%]"
1,C=CCNC(=O)c1ccccc1NC(=O)C1CCN(S(=O)(=O)c2ccc(SC)cc2)CC1,-70
2,CCc1ccc(CN(C)C(=O)c2cc(COc3ccc(-n4cncn4)cc3)on2)cc1,-42.5
3,C=CCn1c(=N)n(CC(O)COc2ccccc2OC)c2ccccc21.Cl (centres unmarked),-67
4,O=C(CN1C(=O)C2CCCCC2C1=O)Nc1ccccc1N1CCCC1 (centres unmarked),1.43
5,Cc1ccc2cc(CN(CCN3CCCC3)C(=O)Nc3ccc(F)cc3)c(=O)[nH]c2c1C,-70.7
6,Cc1ccc(S(=O)(=O)N2CCN(S(C)(=O)=O)C2c2ccccc2)cc1 (centres unmarked),-37.2
7,CN(C)CCCn1c(NC(=O)C2CCCCC2)nc2ccccc21,-27.3
8,CCOC(=O)c1c(S(=O)(=O)NCc2cccs2)c(C)n(C)c1C,-12.1
9,O=C(N/N=C/c1cccnc1)c1ccccc1Cl,14.2
10,Cc1ccccc1NC1=NCC(c2ccc([N+](=O)[O-])cc2)S1 (centres unmarked),-44.9
11,Cc1cn2c(=O)c(C(=O)N3CCN(c4ccccc4F)CC3)cnc2s1,-6.27
12,Cc1cccn2c(CN3CCSCC3)c(C(=O)N3CCOCC3)nc12,0.407
13,CC(=O)N(CCc1ccccc1C)Cc1cc2ccc(C)cc2[nH]c1=O,-18.3
14,COc1ccc(NC(=O)C(C)Sc2nnc(C3CC3)n2C2CC2)cc1 (centres unmarked),-13.3
15,O=C(OCC(=O)N1N=C(c2ccc(Cl)cc2)CC1c1ccco1)c1ccco1 (centres unmarked),27.4
16,CCOc1ccc(CNC(=O)CCCn2ccc3cc(S(=O)(=O)N4CCCC4)ccc32)cc1,-32.7
17,CC(=O)c1cnc2c(-c3ccc(Cl)cc3)cnn2c1C,-1.45
18,Cc1cccn2c(=O)c3cc(C(=O)NC4CCCC4)c(=N)n(CC4CCCO4)c3nc12 (centres unmarked),-74.4
19,CNC(=O)CN1C(=O)c2cccc3cccc1c23,10.3
20,COc1cc2cc(Oc3ccc4ccc(=O)oc4c3)c(=O)oc2cc1OC(C)=O,0.234

row,Compound,"hERG current change (%, negative = inhibition) at 10uM [%]"
1,Cc1cccc(OCC(=O)NNC(=O)c2ccc([N+](=O)[O-])cc2)c1,1.5
2,CCOc1ccc(N(CC(=O)NC2CCCC2)C(=O)CCC(=O)Nc2ccccn2)cc1,-56.2
3,O=C(NCC1CCCO1)c1ccccc1NS(=O)(=O)c1cccs1 (centres unmarked),-5.56
4,Br.N=c1n(CC(=O)O)c2ccccc2n1Cc1ccccc1Cl,0.122
5,CCOC(=O)c1c(NC(=O)COc2ccccc2F)sc2c1CC(C)(C)NC2(C)C,5.17
6,O=C(O)C(=O)O.OCC1CCCCN1CC(O)COC(c1ccc(F)cc1)c1ccc(F)cc1 (centres unmarked),-71
7,Cc1nn(C)c(Oc2ccc(Cl)cc2)c1C(=O)O,12.8
8,CCc1ccc2c(c1)C(c1ccc([N+](=O)[O-])cc1)=NNC(c1ccc(F)cc1)=N2,-7.54
9,Cc1cc(C)c(C)c(OCCCCN2CCCCC2)c1,-52.5
10,COC(=O)c1c(NC(=O)Cc2ccccc2)sc2c1CC(C)(C)NC2(C)C,-11.1
11,Cc1ccc(CSc2[nH]c(=O)ncc2C)cc1,10.7
12,Cc1ccccc1OCCNC(=O)CSc1ccc(C(F)(F)F)cc1[N+](=O)[O-],10.6
13,COc1ccc(NC(=O)c2csc3c2CCCCC3)c(OC)c1,-6.93
14,COc1cccc(SCc2noc(C(=O)NCCCN3CCOCC3)c2C(=O)NCCCN2CCOCC2)c1,-4.2
15,CCN1CCCC1CNC(=O)C(=O)NC(C)c1ccccc1 (centres unmarked),13
16,CCN1C(=O)[C@H]2[C@@H](c3ccc(C)cc3)N3C(=O)N(c4ccccc4)C(=O)[C@@]3(CC)[C@H]2C1=O,3.81
17,Cc1ccc(Cl)cc1Nc1nc(-c2sc(NC(=O)c3ccco3)nc2C)cs1,3.48
18,Cc1cnc(C(=O)OCC(=O)NC2CCCC(C)C2C)cn1 (centres unmarked),6.02
19,O=S(=O)(Cc1ccccc1)Nc1ccc(F)cc1,7.05
